Compound in the test: Nc1nc2c(ncn2[C@@H]2O[C@H](COP(=O)(O)OP(=O)(O)OP(=O)(O)O)[C@@H](O)[C@H]2O)c(=O)[nH]1 [guanosine triphosphate]
Put plainly: NP40-soluble protein abundance relative to vehicle (solubility fold change) (ratio); higher = more soluble protein in presence of GTP. The method, then: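 Solubility proteome profiling in Jurkat crude lysate. Lysate was treated with Mg-GTP (0.1-10 mM) for 10 min at room temperature and 3 min at 37 °C, then solubilised with 0.8% NP40 and benzonase, followed by ultracentrifugation. Proteins were quantified by TMT10 LC-MS/MS; the value is the NP40-soluble abundance relative to the NP40-processed vehicle, from 3 independent experiments.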

± gives the standard deviation of the averaged measurements. The full data set covers some 5,400 targets. This sample favours those with the largest changes.

Drawing on the supplement of paper PMC6411743, this text covers NP40-soluble protein abundance for five targets.

UniProt P50395, sequence (P50395 whole entry, one chain of several): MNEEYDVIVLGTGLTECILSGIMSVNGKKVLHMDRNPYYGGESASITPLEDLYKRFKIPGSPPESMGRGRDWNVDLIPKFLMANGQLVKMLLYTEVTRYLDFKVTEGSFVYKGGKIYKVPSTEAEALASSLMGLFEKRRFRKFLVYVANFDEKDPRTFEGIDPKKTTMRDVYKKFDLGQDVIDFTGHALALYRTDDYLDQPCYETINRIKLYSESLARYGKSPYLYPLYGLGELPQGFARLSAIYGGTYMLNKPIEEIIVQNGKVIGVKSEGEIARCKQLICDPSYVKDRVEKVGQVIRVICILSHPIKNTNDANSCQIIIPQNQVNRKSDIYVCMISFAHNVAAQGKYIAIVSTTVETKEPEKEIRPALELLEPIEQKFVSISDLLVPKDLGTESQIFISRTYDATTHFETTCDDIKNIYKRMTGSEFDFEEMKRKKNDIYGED
UniProt P17029, sequence (P17029 whole entry): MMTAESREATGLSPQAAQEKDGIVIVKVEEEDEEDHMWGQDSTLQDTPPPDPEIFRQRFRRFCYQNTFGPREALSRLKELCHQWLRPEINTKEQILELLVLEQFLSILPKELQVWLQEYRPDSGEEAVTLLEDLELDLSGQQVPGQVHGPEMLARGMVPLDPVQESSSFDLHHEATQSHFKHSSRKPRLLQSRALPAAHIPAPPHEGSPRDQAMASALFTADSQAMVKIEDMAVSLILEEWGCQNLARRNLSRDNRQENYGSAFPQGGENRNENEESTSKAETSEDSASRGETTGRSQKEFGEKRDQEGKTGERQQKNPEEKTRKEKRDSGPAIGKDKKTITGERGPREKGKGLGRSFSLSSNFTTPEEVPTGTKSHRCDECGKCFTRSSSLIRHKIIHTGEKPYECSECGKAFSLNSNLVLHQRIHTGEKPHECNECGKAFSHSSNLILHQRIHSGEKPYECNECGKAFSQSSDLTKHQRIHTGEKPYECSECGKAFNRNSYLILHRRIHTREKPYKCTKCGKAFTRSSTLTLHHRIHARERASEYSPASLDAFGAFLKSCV
UniProt P67936, sequence (P67936 whole entry, one chain of several): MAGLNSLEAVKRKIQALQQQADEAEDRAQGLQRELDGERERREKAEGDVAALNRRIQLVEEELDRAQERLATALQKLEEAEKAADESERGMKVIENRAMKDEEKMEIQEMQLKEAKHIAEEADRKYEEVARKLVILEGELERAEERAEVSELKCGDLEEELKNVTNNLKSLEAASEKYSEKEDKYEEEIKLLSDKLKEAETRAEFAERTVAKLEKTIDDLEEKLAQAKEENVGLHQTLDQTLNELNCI
UniProt O75582, sequence (O75582 whole entry, looked up, one chain of several): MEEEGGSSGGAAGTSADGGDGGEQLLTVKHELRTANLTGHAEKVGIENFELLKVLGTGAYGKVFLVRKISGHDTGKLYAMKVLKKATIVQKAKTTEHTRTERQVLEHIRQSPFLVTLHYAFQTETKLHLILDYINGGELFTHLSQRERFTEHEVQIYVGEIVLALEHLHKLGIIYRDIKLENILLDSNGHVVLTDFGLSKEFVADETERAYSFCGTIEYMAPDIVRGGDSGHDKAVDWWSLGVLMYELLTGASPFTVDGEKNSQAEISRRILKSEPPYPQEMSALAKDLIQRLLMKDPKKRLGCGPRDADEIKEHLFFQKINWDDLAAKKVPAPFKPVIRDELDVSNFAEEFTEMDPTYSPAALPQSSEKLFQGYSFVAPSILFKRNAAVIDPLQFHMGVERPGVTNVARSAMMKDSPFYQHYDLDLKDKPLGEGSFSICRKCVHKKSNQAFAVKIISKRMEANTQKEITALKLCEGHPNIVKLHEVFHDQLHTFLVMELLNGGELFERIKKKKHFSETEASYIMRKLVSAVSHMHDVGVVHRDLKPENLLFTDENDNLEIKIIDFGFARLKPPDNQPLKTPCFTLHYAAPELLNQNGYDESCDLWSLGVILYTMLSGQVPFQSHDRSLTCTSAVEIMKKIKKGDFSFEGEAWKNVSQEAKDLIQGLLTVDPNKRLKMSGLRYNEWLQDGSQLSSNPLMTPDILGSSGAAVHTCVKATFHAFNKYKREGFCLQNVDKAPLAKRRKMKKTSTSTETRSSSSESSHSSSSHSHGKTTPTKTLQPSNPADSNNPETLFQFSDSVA
UniProt P09382, sequence (P09382 whole entry): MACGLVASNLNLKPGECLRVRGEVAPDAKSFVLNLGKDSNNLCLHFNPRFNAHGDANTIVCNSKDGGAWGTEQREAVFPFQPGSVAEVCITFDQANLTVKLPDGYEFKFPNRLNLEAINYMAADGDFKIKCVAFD

For the target K7EQW8|P67936|K7ERG3 (UniProt P67936), the NP40-soluble protein abundance (concentration: 0.1mM) is 0.803 ± 0.15; the NP40-soluble protein abundance (concentration: 0.5mM) was determined as 0.716 ± 0.089; the NP40-soluble protein abundance (concentration: 1mM) came to 1.39 ± 0.5; the NP40-soluble protein abundance (concentration: 2mM) was 1.19 ± 0.29; the NP40-soluble protein abundance (concentration: 4mM) was 1.27 ± 0.27; the NP40-soluble protein abundance (concentration: 6mM) came out at 1.27 ± 0.21. Besides, the NP40-soluble protein abundance runs as follows: (concentration: 8mM) 1.15 ± 0.34; (concentration: 10mM) 1.83 ± 0.49.

Regarding LGALS1 (UniProt P09382), the NP40-soluble protein abundance was 0.889 ± 0.036 (concentration: 0.1mM); 0.886 ± 0.037 (concentration: 0.5mM); 0.885 ± 0.042 (concentration: 1mM); 0.789 ± 0.055 (concentration: 2mM); 0.813 ± 0.11 (concentration: 4mM); 0.822 ± 0.067 (concentration: 6mM). Besides, the NP40-soluble protein abundance (concentration: 8mM) was 0.821 ± 0.03 and the NP40-soluble protein abundance (concentration: 10mM) amounted to 0.809 ± 0.055.

Regarding ZKSCAN1 (UniProt P17029), the NP40-soluble protein abundance was 0.9748 ± 0.0051 (concentration: 0.1mM); 0.986 ± 0.034 (concentration: 0.5mM); 0.987 ± 0.047 (concentration: 1mM); 0.958 ± 0.024 (concentration: 2mM); 0.963 ± 0.015 (concentration: 4mM); 0.978 ± 0.026 (concentration: 6mM). In addition, the NP40-soluble protein abundance is, setting by setting: (concentration: 8mM) 1 ± 0.075; (concentration: 10mM) 0.993 ± 0.041.

With UniProt O75582|A0A0A0MQV2, the NP40-soluble protein abundance was 1.05 ± 0.079 (concentration: 0.1mM); 1.06 ± 0.059 (concentration: 0.5mM); 0.965 ± 0.044 (concentration: 1mM); 0.965 ± 0.068 (concentration: 2mM); 0.979 ± 0.083 (concentration: 4mM); 0.965 ± 0.056 (concentration: 6mM). The NP40-soluble protein abundance (concentration: 8mM) amounted to 0.934 ± 0.031 and the NP40-soluble protein abundance (concentration: 10mM) worked out at 0.912 ± 0.044.

For the target UniProt P50395|Q5SX86, the NP40-soluble protein abundance (concentration: 0.1mM) came out at 0.966 ± 0.022; the NP40-soluble protein abundance (concentration: 0.5mM) amounted to 0.999 ± 0.023; the NP40-soluble protein abundance (concentration: 1mM) stood at 0.916 ± 0.02; the NP40-soluble protein abundance (concentration: 2mM) was 0.899 ± 0.0095; the NP40-soluble protein abundance (concentration: 4mM) was found to be 0.882 ± 0.012; the NP40-soluble protein abundance (concentration: 6mM) came out at 0.89 ± 0.017. Also, the NP40-soluble protein abundance (concentration: 8mM) amounted to 0.859 ± 0.04 and the NP40-soluble protein abundance (concentration: 10mM) was 0.829 ± 0.057.
